Data as given in the supplement of paper PMC10849652.
About 7,900 targets were measured; listed, in parts, are those with a hit and a random draw of the rest. About 0.6% of all pairs of compound and target were hits. Values without a mark were called inactive.

Compound: C1=CC=C(C=C1)C2=NC(=C(N2)C3=CC=NC=C3)C4=CC(=C(C=C4)Cl)O
Experiment: log2 fold change, soluble protein after heating vs DMSO (PISA); higher = thermal stabilisation; K562 cells, 10 uM, 30 min; active = over 0.2 and 3.5 SD of the protein, either way, in both replicates (recomputed)
How it was run: (§1)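 Quantification of soluble protein used TMTpro 16plex LC-MS/MS, with channel sums equalised. Samples were the supernatant after 21,000xg for 90 min of pooled aliquots from K562 cells (2×10^6 cells/mL) treated with 10 μM compound for 30 min, heated for 3 min over 48°C-58°C, and extracted in PBS with 0.5% NP-40 at 4°C. Values, from duplicates, describe thermal stability against control samples on a log2 fold-change scale.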

UniProt P13473, sequence (P13473 whole entry, looked up): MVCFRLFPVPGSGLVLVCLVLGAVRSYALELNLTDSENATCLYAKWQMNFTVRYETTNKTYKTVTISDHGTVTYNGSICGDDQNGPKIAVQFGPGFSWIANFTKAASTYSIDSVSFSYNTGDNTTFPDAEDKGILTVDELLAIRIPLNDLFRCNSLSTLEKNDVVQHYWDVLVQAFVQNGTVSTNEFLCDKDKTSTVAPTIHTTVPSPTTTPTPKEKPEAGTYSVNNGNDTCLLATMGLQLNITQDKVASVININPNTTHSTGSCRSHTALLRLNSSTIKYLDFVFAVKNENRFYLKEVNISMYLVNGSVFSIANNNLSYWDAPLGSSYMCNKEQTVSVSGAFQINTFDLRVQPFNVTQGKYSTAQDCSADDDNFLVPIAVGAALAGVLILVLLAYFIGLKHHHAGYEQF
UniProt Q9BY66, sequence (Q9BY66 whole entry, looked up): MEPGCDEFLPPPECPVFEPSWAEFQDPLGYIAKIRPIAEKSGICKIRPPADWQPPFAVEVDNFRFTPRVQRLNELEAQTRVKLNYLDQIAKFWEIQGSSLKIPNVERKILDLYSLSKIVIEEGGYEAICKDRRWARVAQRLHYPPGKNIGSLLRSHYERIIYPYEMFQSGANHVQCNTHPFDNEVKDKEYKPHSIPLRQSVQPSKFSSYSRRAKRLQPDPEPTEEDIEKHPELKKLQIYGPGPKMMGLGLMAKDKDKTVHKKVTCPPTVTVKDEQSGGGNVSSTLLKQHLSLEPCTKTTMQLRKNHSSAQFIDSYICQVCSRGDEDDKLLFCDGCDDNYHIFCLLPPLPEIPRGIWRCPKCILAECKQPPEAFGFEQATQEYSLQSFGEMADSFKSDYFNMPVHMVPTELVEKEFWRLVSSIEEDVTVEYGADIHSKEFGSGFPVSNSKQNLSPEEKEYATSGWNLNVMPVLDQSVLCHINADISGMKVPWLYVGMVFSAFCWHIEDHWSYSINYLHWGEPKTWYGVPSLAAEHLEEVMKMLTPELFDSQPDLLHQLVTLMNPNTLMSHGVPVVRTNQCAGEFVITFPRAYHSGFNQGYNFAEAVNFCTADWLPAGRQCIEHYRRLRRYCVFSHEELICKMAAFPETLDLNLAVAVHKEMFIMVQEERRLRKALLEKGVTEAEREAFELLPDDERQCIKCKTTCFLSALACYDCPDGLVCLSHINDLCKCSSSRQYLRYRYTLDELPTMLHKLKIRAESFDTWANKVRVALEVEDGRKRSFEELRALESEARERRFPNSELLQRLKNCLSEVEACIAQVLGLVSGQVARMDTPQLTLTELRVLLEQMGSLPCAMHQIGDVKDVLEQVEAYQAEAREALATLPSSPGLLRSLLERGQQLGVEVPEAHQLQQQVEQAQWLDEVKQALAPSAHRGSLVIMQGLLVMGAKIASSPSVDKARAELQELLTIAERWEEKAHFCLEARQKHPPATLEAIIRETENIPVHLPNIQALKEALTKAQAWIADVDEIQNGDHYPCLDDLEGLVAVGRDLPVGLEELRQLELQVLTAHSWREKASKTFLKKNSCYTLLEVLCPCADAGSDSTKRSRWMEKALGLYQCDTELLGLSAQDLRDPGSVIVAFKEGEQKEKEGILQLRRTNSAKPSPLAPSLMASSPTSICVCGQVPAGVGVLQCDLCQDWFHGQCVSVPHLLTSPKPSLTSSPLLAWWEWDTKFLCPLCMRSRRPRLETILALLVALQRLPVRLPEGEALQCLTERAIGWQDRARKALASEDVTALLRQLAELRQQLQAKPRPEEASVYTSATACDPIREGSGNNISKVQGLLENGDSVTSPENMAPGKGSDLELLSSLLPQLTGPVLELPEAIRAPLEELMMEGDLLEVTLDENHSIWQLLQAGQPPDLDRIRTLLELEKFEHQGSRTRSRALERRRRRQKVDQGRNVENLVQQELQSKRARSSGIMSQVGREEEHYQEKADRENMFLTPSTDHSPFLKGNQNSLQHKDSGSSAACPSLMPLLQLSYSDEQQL
UniProt Q9NQ29, sequence (Q9NQ29 whole entry, looked up): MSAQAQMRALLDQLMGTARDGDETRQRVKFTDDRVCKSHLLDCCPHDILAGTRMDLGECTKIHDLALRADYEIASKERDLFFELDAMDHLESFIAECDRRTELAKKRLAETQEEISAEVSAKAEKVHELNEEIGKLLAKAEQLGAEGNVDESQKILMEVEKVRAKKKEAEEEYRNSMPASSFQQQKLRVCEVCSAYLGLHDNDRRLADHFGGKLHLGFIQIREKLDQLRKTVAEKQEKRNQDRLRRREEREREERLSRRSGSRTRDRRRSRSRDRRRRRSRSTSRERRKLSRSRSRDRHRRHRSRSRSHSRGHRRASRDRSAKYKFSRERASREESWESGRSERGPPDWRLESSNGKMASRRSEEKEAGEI
UniProt Q9Y383, sequence (Q9Y383 whole entry, looked up): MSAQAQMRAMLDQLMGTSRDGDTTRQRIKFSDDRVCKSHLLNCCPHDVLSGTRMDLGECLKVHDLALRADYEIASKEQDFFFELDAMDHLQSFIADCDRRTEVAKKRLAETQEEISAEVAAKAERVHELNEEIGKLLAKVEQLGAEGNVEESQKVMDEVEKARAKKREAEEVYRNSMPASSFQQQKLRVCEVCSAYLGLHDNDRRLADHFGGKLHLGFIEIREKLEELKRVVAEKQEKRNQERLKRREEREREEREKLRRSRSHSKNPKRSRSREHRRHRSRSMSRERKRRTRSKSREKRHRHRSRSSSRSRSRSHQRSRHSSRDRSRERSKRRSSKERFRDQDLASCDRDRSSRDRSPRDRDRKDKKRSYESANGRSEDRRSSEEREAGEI
UniProt O95140, sequence (O95140 whole entry, looked up): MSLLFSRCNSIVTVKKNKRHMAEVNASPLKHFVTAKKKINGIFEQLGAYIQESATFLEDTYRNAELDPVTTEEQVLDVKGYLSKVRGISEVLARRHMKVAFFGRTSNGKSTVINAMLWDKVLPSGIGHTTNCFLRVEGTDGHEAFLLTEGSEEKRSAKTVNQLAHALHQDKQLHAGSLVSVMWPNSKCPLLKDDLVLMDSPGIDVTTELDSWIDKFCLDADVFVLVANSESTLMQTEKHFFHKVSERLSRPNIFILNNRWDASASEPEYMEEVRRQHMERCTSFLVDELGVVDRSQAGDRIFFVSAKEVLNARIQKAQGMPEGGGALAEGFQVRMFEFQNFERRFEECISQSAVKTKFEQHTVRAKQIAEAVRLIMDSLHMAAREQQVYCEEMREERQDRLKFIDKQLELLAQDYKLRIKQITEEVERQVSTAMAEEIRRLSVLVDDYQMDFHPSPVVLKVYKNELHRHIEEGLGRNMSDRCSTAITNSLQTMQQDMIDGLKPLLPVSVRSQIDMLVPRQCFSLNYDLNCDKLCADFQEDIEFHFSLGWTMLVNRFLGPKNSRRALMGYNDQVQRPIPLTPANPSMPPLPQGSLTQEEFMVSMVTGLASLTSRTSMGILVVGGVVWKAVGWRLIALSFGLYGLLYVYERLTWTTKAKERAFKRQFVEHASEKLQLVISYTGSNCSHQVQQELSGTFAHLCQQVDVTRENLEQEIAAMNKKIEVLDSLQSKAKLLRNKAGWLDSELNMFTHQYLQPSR
UniProt O14880, sequence (O14880 whole entry, looked up): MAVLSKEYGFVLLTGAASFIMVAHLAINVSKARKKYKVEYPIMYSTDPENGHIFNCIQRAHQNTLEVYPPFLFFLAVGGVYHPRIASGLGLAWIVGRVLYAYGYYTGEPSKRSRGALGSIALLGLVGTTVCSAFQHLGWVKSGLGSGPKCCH
UniProt P45984, sequence (P45984 whole entry, looked up): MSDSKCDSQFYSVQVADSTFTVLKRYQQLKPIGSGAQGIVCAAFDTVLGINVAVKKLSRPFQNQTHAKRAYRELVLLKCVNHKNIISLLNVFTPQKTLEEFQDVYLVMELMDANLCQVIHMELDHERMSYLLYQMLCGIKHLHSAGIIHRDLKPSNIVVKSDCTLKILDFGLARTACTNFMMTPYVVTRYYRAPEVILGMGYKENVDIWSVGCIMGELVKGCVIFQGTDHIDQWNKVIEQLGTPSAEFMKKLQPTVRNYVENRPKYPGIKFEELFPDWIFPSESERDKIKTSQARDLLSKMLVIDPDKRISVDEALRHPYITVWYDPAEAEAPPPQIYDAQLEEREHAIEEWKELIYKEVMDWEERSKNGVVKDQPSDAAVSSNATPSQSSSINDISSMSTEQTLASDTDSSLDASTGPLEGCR
UniProt Q14739, sequence (Q14739 whole entry, looked up): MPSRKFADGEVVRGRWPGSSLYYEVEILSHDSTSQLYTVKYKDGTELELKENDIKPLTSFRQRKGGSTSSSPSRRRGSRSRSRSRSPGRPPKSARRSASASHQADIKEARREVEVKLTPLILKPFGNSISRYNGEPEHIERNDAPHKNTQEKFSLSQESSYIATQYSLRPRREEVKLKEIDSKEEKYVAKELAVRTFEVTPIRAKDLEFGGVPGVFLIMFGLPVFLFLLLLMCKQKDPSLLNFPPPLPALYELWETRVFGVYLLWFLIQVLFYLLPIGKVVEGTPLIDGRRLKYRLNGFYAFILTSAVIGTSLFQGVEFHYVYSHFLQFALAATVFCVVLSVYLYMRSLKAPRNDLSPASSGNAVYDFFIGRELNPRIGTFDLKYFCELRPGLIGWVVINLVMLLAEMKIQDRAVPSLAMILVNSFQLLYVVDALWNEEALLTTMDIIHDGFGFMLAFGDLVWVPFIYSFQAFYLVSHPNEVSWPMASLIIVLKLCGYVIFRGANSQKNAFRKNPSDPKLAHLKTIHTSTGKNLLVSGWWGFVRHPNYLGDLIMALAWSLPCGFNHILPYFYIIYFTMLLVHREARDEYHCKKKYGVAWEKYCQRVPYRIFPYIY
UniProt Q96LU5, sequence (Q96LU5 whole entry, looked up): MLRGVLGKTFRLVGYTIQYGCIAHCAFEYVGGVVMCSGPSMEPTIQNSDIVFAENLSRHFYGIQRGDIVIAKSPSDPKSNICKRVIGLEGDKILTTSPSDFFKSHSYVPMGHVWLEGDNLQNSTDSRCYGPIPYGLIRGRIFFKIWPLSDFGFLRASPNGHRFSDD
UniProt Q8WV07, sequence (Q8WV07 whole entry, looked up): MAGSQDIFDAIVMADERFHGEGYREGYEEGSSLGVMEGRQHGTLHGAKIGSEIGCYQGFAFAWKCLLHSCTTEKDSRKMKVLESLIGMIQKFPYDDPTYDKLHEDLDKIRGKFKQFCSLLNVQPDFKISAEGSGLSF

| Target | log2 fold change |
| --- | --- |
| MAPK9 (UniProt P45984) | -0.026 |
| MGST3 (UniProt O14880) | -0.022 |
| INTS7 (UniProt Q9NVH2) | -0.081 |
| LARP1 (UniProt Q6PKG0) | -0.081 |
| KDM5D isoform 3 (UniProt Q9BY66) | -0.005 |
| MAP2K1 (UniProt Q02750) | -0.028 |
| MAP3K20 (UniProt Q9NYL2) | -0.011 |
| LUC7L3 (UniProt O95232) | -0.043 |
| LBR (UniProt Q14739) | 0.059 |
| L2HGDH (UniProt Q9H9P8) | 0.05 |
| KDM3B (UniProt Q7LBC6) | 0.029 |
| LUC7L2 (UniProt Q9Y383) | 0.008 |
| MFN2 (UniProt O95140) | 0.041 |
| IPO9 (UniProt Q96P70) | -0.035 |
| LSR (UniProt Q86X29) | -0.105 |
| MAP4 (UniProt P27816) | -0.007 |
| LARP7 isoform 3 (UniProt Q4G0J3) | 0.025 |
| MFF (UniProt Q9GZY8) | -0.008 |
| METTL18 (UniProt O95568) | -0.039 |
| ILF3 isoform 7 (UniProt Q12906) | -0.061 |

| Target | log2 fold change |
| --- | --- |
| LAMP2 (UniProt P13473) | -0.013 |
| LRPPRC (UniProt P42704) | 0.185 |
| MAPKAPK3 (UniProt Q16644) | 0.256 |
| MDC1 (UniProt Q14676) | 0.177 |
| MAPKAPK5 (UniProt Q8IW41) | 0.043 |
| KRAS isoform 2 (UniProt P01116) | 0.002 |
| LTO1 (UniProt Q8WV07) | -0.035 |
| MEAK7 (UniProt Q6P9B6) | -0.062 |
| KPNA6 (UniProt O60684) | 0.015 |
| LSS (UniProt P48449) | -0.005 |
| MARK3 (UniProt P27448) | -0.032 |
| KIFBP (UniProt Q96EK5) | -0.008 |
| LUZP1 (UniProt Q86V48) | -0.091 |
| MARK2 (UniProt E9PC69) | -0.014 |
| IRF2BPL (UniProt Q9H1B7) | 0.089 |
| MFN1 (UniProt Q8IWA4) | -0.016 |
| LUC7L (UniProt Q9NQ29) | -0.105 |
| IMMP1L (UniProt Q96LU5) | -0.084 |
| IL27RA (UniProt Q6UWB1) | 0.064 |

Compound: C1=CC=C2C(=C1)C3=NNC4=CC=CC(=C43)C2=O
Experiment: as above
How it was run: as §1

| Target | log2 fold change |
| --- | --- |
| MAPK9 (UniProt P45984) | 0.202 |
| MGST3 (UniProt O14880) | -0.023 |
| INTS7 (UniProt Q9NVH2) | 0.022 |
| LARP1 (UniProt Q6PKG0) | -0.067 |
| KDM5D isoform 3 (UniProt Q9BY66) | 0.026 |
| MAP2K1 (UniProt Q02750) | -0.005 |
| MAP3K20 (UniProt Q9NYL2) | -0.106 |
| LUC7L3 (UniProt O95232) | -0.104 |
| LBR (UniProt Q14739) | -0.002 |
| L2HGDH (UniProt Q9H9P8) | 0.093 |
| KDM3B (UniProt Q7LBC6) | -0.015 |
| LUC7L2 (UniProt Q9Y383) | -0.143 |
| MFN2 (UniProt O95140) | -0.003 |
| IPO9 (UniProt Q96P70) | -0.024 |
| LSR (UniProt Q86X29) | -0.114 |
| MAP4 (UniProt P27816) | -0.02 |
| LARP7 isoform 3 (UniProt Q4G0J3) | -0.055 |
| MFF (UniProt Q9GZY8) | -0.062 |
| METTL18 (UniProt O95568) | -0.06 |
| ILF3 isoform 7 (UniProt Q12906) | -0.01 |

| Target | log2 fold change |
| --- | --- |
| LAMP2 (UniProt P13473) | -0.01 |
| LRPPRC (UniProt P42704) | -0.223 |
| MAPKAPK3 (UniProt Q16644) | 0.029 |
| MDC1 (UniProt Q14676) | -0.094 |
| MAPKAPK5 (UniProt Q8IW41) | 0.025 |
| KRAS isoform 2 (UniProt P01116) | -0.03 |
| LTO1 (UniProt Q8WV07) | -0.052 |
| MEAK7 (UniProt Q6P9B6) | 0.092 |
| KPNA6 (UniProt O60684) | -0.119 |
| LSS (UniProt P48449) | 0.081 |
| MARK3 (UniProt P27448) | -0.578 (active) |
| KIFBP (UniProt Q96EK5) | 0.03 |
| LUZP1 (UniProt Q86V48) | -0.187 |
| MARK2 (UniProt E9PC69) | -0.756 (active) |
| IRF2BPL (UniProt Q9H1B7) | 0.025 |
| MFN1 (UniProt Q8IWA4) | -0.015 |
| LUC7L (UniProt Q9NQ29) | -0.016 |
| IMMP1L (UniProt Q96LU5) | -0.046 |
| IL27RA (UniProt Q6UWB1) | 0.068 |
